Screens deposited in PubChem by National Center for Advancing Translational Sciences (NCATS).
Compounds with a hit are over-represented: about 19% of the library has one in this group of screens.
TDP1 cell CPT: growth inhibition of DT40 Tdp1-/-;hTDP1 cells with camptothecin (screen for TDP1 inhibitors); chicken DT40 Tdp1-/-;hTDP1 cells + 20 nM CPT, ATP luminescence, 48 h; Potency, µM (titrated, usually from 46.2 µM), for inactives: top-dose activity change, negative = growth inhibition, most hits filed as inhibitors; hit rate 12% among 420,000; AID 686979; further: potency means the concentration at half of the fitted maximal effect; nearly all actives have a fitted effect of over 55% in size
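Chicken DT40 Tdp1-/- cells stably complemented with human TDP1 were seeded at 400 cells/well in medium containing 20 nM camptothecin, exposed to pin-transferred compounds, and grown at 37 °C for at least 48 hr. Viability was read as ATP luminescence.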
IL-1B inflam inh: inhibitors of inflammasome signaling (IL-1 beta secretion) | THP-1 LPS/ATP IL-1B secretion, AlphaLISA, 16 h; stronger effect = lower value | activity change, % at 57.5 µM | hit rate 4.7% among 360,000 | AID 743279; in the data active means activity change below about -50%; inconclusive means mostly about -30% to -49%
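THP-1 cells pretreated 1 hr with compounds (up to 57.5 uM final), then stimulated with LPS (250 ng/mL final) plus ATP (1.25 mM final); secreted IL-1B measured by AlphaLISA after 16 hr, decreased signal indicating inhibition.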
HT1080 IDH1KD tx: HT-1080 IDH1 knockdown cell toxicity (counter line) | HT-1080 IDH1 knockdown viability, ATP luminescence, 48 h | Potency, µM (top dose mostly 46.1 µM), inactives show top-dose activity, negative = toxicity, actives largely listed as cytotoxic | hit rate 2% among 360,000 | AID 686971;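 further: potency means the concentration at half of the fitted maximal effect; 0% = DMSO wells and -100% = cell-free medium wells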
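CellTiter-Glo luminescence after 48 h compound exposure at 37 degrees C of IDH1-knockdown HT-1080 cells in 5% FBS RPMI. %Activity scaled between DMSO wells and cell-free media wells, with curves fitted and assigned curve classes.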
ELG1 repair inh: inhibitors of ELG1-dependent DNA repair in HEK293T cells. Potency, µM (titrated, usually from 46.1 µM), for inactives: top-dose activity change, negative = inhibition, actives largely listed as inhibitors. HEK293T ELG1-luciferase reporter, luminescence, 16 h; DNA damage induced by 5-fluorouridine. hit rate 2.3% among 330,000. AID 504467; further: potency means the concentration at half of the fitted maximal effect; nearly all actives have a fitted effect of over 55% in size
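DMSO vehicle served as the neutral condition. Each well held 2,000 cells given 5-fluorouridine plus compound; after 16 hr at 37 °C/5% CO2, ONE-Glo was added and luciferase measured 30 min later.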
HT1080-NT tox: kills 2HG-producing HT-1080-NT fibrosarcoma cells | HT-1080-NT fibrosarcoma viability, CellTiter-Glo ATP luminescence, 48 h | Potency, µM (series often up to 46.1 µM), inactives show top-dose activity, negative = less viability, actives largely listed as cytotoxic | hit rate 1.6% among 360,000;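 further: NT is the 2HG producing partner of a matched IDH1 knockdown line; potency means the concentration at half of the fitted maximal effect; 0% = DMSO-treated cells and -100% = media-only wells without cells; nearly all actives have a fitted effect of over 55% in size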
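750 cells/well, RPMI + 5% FBS; 2 h settle, compound pin-transfer, 48 h at 37 degrees C. CellTiter-Glo 10 min RT, luminescence. Normalized to DMSO and media-only wells.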
DT40 TDP1 no CPT: qHTS for Inhibitors of human tyrosyl-DNA phosphodiesterase 1 (TDP1): qHTS in cells in absence of CPT | Potency, µM (top dose mostly 46.2 µM), inactives show at the highest dose activity change, negative = growth inhibition, hits mostly inhibitors | DT40 Tdp1-/- hTDP1 cells, no CPT, ATP luminescence, 48 h | hit rate 15% among 420,000 | AID 686978, 2013; further: potency means the concentration at half of the fitted maximal effect; nearly all actives have a fitted effect of over 55% in size
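Readout: luminescence from CellTiter-Glo after 30 min in the dark at RT. Cells: DT40 Tdp1-/- with stable hTDP1, 400/well. Exposure: compounds alone, ≥48 hr, 37 °C.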
ELG1 FLuc counter: luciferase inhibition in cell-free luciferin readout for ELG1 hits; Potency, µM (titrated, usually from 46.1 µM), inactives show top-dose activity change, negative = inhibition, most hits filed as inhibitors; AID 624247; hit rate 3% among 350; cell-free firefly luciferase luminescence counter-screen, ViewLux; shares compounds with ELG1 repair inh; further: potency means the concentration at half of the fitted maximal effect
ELG1 Luc conf: inhibits ELG1-dependent DNA repair in HEK293T cells, confirmed | shares compounds with ELG1 repair inh | HEK293T ELG1-luciferase levels, luminescence; cells co-treated with 5-fluorouridine | Potency, µM (top dose mostly 46.1 µM), without a hit: at the top dose activity change, negative = inhibition, usual class: inhibitors | hit rate 68% among 670; further: potency means the concentration at half of the fitted maximal effect; nearly all actives have a fitted effect of over 55% in size
Target sequence (Q96QE3 whole entry, looked up): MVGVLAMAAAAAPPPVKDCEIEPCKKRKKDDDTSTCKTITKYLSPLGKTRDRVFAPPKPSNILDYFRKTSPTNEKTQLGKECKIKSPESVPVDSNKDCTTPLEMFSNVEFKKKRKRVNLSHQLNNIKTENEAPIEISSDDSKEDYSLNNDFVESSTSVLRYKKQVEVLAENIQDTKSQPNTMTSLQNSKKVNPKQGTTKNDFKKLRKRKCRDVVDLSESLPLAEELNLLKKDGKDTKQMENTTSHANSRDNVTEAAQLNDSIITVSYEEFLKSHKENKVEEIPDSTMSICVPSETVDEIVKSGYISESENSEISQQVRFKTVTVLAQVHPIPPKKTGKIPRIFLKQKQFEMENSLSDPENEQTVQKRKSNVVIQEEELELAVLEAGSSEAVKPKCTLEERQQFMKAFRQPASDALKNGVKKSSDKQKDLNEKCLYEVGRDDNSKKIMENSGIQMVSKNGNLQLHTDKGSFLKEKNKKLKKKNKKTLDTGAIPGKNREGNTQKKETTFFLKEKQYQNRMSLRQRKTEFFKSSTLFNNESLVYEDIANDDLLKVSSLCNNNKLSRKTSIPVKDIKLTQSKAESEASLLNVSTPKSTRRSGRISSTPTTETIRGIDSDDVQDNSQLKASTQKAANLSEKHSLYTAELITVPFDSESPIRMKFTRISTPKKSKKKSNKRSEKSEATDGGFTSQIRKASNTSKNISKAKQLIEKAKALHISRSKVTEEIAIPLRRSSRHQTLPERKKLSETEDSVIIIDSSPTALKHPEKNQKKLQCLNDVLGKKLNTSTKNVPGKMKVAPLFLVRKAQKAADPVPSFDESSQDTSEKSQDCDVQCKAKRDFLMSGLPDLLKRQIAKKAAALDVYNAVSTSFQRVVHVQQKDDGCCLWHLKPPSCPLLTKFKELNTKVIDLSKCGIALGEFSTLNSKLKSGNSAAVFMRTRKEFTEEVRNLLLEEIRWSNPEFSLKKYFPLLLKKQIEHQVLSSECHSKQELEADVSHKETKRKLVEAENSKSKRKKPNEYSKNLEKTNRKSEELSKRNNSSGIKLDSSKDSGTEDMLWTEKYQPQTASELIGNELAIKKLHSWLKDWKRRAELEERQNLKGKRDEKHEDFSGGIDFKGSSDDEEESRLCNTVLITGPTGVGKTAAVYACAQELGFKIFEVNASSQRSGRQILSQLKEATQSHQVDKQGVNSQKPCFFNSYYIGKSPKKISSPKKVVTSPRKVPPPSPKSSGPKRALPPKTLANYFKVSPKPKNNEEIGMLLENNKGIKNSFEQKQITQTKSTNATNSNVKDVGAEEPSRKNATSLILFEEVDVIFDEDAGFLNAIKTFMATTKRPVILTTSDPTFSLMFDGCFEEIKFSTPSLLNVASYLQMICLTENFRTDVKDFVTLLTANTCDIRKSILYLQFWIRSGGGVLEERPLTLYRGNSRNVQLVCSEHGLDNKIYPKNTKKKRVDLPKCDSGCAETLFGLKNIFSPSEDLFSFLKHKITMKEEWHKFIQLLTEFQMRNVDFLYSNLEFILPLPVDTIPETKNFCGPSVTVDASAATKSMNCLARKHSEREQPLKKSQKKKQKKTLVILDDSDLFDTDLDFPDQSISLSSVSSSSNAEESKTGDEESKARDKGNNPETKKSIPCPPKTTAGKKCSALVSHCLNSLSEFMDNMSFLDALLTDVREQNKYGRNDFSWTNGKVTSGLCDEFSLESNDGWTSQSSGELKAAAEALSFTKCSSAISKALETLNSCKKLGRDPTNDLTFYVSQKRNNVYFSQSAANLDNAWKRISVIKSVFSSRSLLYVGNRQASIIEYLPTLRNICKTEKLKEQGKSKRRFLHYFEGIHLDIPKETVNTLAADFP
ELG1 MMS Luc: MMS-stimulated human ELG1 repair inhibition, confirmed; Potency, µM (highest dose often 46.1 µM), for inactives: top-dose activity change, negative = inhibition, most hits filed as inhibitors; AID 624249; shares compounds with ELG1 repair inh; HEK293T luciferase-tagged ELG1 level, MMS stimulated; hit rate 53% among 670; further: potency means the concentration at half of the fitted maximal effect; nearly all actives have a fitted effect of over 60% in size
ELG1 5FU viab: confirmation of ELG1 repair inhibitors: viability with 5FU | shares compounds with ELG1 repair inh | cell viability with 5-FU, ELG1-dependent repair | Potency, µM (titrated, usually from 46.1 µM), inactives show at the highest dose activity change, negative = viability loss, hits mostly cytotoxic | 670 tested, under 10 active | AID 624250;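 further: ELG1-luc HEK293T cells cotreated with 5-fluorouridine at 10 µM final; potency means the concentration at half of the fitted maximal effect; viability measured 16 h after compound addition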
ELG1 MMS viab: confirmation of ELG1 repair inhibitors: viability with MMS. hit rate 33% among 670. Potency, µM (highest dose often 46.1 µM), for the others: at the highest dose activity change, negative = viability loss, actives largely listed as cytotoxic. shares compounds with ELG1 repair inh. Cell viability with MMS, ELG1-dependent DNA repair;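 further: ELG1-luc HEK293T cells co-treated with 10 µM MMS; potency means the concentration at half of the fitted maximal effect; viability read 16 h after compound addition; nearly all actives have a fitted effect of over 60% in size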
ELG1 unstim viab: affects unstimulated cell viability, ELG1 hit counter-screen | shares compounds with ELG1 repair inh | cell viability counter-screen, unstimulated, luminescence | Potency, µM (top dose mostly 45.9 µM), for the others: at the highest dose activity change, negative = loss of viability, hits mostly cytotoxic | hit rate 8% among 900 | AID 624252;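 further: potency means the concentration at half of the fitted maximal effect; compound exposure lasted 16 hours before reading; nearly all actives have a fitted effect of over 55% in size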
FLuc biochem: inhibits purified firefly luciferase, counter-screen for ELG1 hits; shares compounds with ELG1 repair inh; purified firefly luciferase, luminescence counter-screen; Potency, µM (titrated, usually from 57.5 µM), for inactives: top-dose activity, negative = inhibition, most hits filed as inhibitors; hit rate 10% among 350; AID 624253; further: potency means the concentration at half of the fitted maximal effect
* hit, by the source's call; ? = inconclusive; · = no result shown; [ ] = another dose, or the depositor's remark. Unless noted, the call rests on the fitted dose curve; in most records, active means well fitted curve in the direction sought with a large enough effect; inconclusive means small, poorly fitted or top-dose-only effect, or another doubt; inactive means no such curve, though single readings can be large; an effect the other way counts as inactive or inconclusive. Unless noted, on the % scale 0 is the no-effect control and ±100 the full control effect.

SMILES	TDP1 cell CPT	IL-1B inflam inh	HT1080 IDH1KD tx	ELG1 repair inh	HT1080-NT tox	DT40 TDP1 no CPT	ELG1 Luc conf	ELG1 MMS Luc	ELG1 5FU viab	ELG1 MMS viab	ELG1 unstim viab	others
CCOc1ccc(-n2cc(C(=O)Nc3cccc(OC)c3)c3cc(OC)c(OC)cc3c2=O)cc1	0%	11	3%	?	6%	-26%	11µM*	25µM*	?	-1%	-20%	ELG1 FLuc counter=-8%;FLuc biochem=-6%
C#Cc1ccc([C@H]2C=C(C(=O)N3CCN(Cc4ccc5c(c4)OCO5)CC3)O[C@@H](OCc3ccc(CO)cc3)C2)cc1	?	0	-5%	1.6µM*	-1%	?	5.6µM*	?	?	?	-3%	ELG1 FLuc counter=-7%;FLuc biochem=-1%
O=C(Nc1nc(-c2ccccn2)cs1)c1ccc(S(=O)(=O)N2CCCCC2)cc1	·	·	·	0.65µM*	·	·	36µM*	26µM*	11%[92.2 µM]	36µM*	?	ELG1 FLuc counter=?;FLuc biochem=-11%[115 µM]
CN(C)N=Nc1ccc(/C=C2\C=Cc3ccccc32)cc1	14µM*	·	·	·	·	?	·	·	·	·	-2%
Cc1cc(NC(=O)c2cnn3c(C(F)(F)F)cc(-c4ccc(Br)cc4)nc23)no1	?	11	?	15µM*	7%	?	5µM*	-7%	?	2%	-20%	ELG1 FLuc counter=2%;FLuc biochem=4%
Cc1ccc([C@H]2C[C@H](n3cc(COC(=O)c4ccccc4)nn3)[C@@H](O)CN2Cc2cccs2)cc1	-28%	-12	-8%	·	-16%	?	·	·	·	·	·
COc1ccc(C2CC(c3c(O)cc(C)oc3=O)=NCCS2)c(OC)c1 (stereo not drawn)	0.46µM*	-8	1.3µM*	?	1.3µM*	0.021µM*	·	·	·	·	-15%
Brc1ccc(-c2nnc3c4ccccc4nc(N4CCOCC4)n23)cc1	?	0	11%	22%	?	?	·	·	·	·	·
COc1ccc(-c2cc3cc(F)ccc3cn2)cc1	?	45	8%	?	8%	-24%	·	·	·	·	-6%
CC1CCc2nc(N)c(C#N)c(-c3cccnc3)c2C1 (stereo not drawn)	?	15	3%	1.2µM*	7%	-9%	1.6µM*	14µM*	3%	22µM*	-2%
C/C(Cl)=C/Cc1c(C)[nH]c2ccc(C)cc2c1=O	-20%	-11	13%	?	25%	-29%	·	·	·	·	·
COc1ccc(C(=O)OCC(=O)NC(=O)NC2CCCC2)c(OC)c1	?	19	1%	7%	-2%	?	·	·	·	·	·
S=C(Nc1ccc(Cl)c(Cl)c1)N1CCN(c2ccccn2)CC1	7%	29	-11%	-4%	5%	-23%	·	·	·	·	·
COc1ccc(CN2C(=O)c3cccc4cccc2c34)cc1F	-23%	-6	-27%	0%	-20%	-23%	·	·	·	·	·
Cc1ccc(-n2nc(C(=O)Nc3ccc(F)cc3F)c3c4ccccc4n(C)c3c2=O)cc1	-7%	·	·	·	·	9%	·	·	·	·	·
Cc1ccsc1C(=O)C1CCCN(Cc2cn(C)nc2-c2ccccc2)C1 (stereo not drawn)	?	-2	-1%	-8%	-3%	?	·	·	·	·	·
O=C(OCc1c(F)cccc1Cl)c1cc([N+](=O)[O-])ccc1N1CCOCC1	?	?	-24%	-10%	-15%	?	·	·	·	·	·
CCn1cc(C(=O)Nc2ccc3c(c2)OCCO3)c2cc(OC)c(OC)cc2c1=O	?	-4	1%	5.8µM*	-4%	?	7.1µM*	?	?	?	?	ELG1 FLuc counter=27%;FLuc biochem=-10%
COc1ccc(Nc2nc(-c3ccncc3)nc3ccccc23)cc1	21µM*	-7	-2%	2.9µM*	-25%	10µM*	5µM*	?	?	-12%	?	ELG1 FLuc counter=4%;FLuc biochem=-7%
Cc1cc(C)nc(/N=C(\NC(=O)C(C)(C)C)Nc2ccccc2)n1	18%	42	6%	-6%	8%	0%	·	·	·	·	·
COc1ccc(C(CCNCc2ccc(OC)c(OC)c2)c2ccc(F)cc2)cc1 (stereo not drawn)	4%	0	2%	?	7%	-7%	·	·	·	·	·
COc1cc2c(C#CCCO)c(-c3ccsc3)oc(=O)c2cc1OC	?	-73*	-8%	?	-12%	8.2µM*	6.3µM*	7.9µM*	-3%	-8%	?	ELG1 FLuc counter=5%;FLuc biochem=1%
Cn1c(=O)c2c(ncn2CC(=O)OCC(=O)Nc2ccc(F)cc2F)n(C)c1=O	-11%	-2	2%	11%	0%	-9%	·	·	·	·	·
